Results reported in PubChem BioAssay (NCATS).
Inconclusive results are not listed. The source made the active and inactive calls. Calls come from the whole dose curve; as a rule, active = well fitted curve in the direction sought with a large enough effect; inconclusive = small, poorly fitted or top-dose-only effect, or another doubt; inactive = no such curve, though single readings can be large; an effect the other way counts as inactive or inconclusive.

Assays:
[1] = target: ATP-dependent 6-phosphofructokinase (Trypanosoma brucei brucei) (UniProt O15648); experiment: qHTS Assay to Find Inhibitors of T. brucei phosphofructokinase: hit validation (AID 492961);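 note: luminescence reports ADP formed as PFK phosphorylates fructose-6-phosphate with ATP; % is set by controls: 0 for no effect and ±100 for the full control effect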
Procedure, shortened: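 Percent activity derived from corrected luminescence, normalized between 0x and 1x enzyme controls, then fitted to concentration-response curves. Conditions: 1.25 nM PFK, 0.1 mM ATP, 0.5 mM F6P, 45 min RT.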

[2] = qHTS profiling for inhibitors of Plasmodium falciparum proliferation (AID 504749); note: potency is the fitted concentration of half-maximal effect;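 for activity, negative = inhibition: 0% = DMSO vehicle and full inhibition = artemisinin control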; for all read-outs here: nearly all actives have a fitted effect of over 60% in size; conditions: P. falciparum in erythrocytes, SYBR Green DNA, 72 h; for activity, negative = inhibition: at 28.7 µM (top of the series)
Procedure, shortened: (§1)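 Quantitative HTS: compounds pinned into medium, infected erythrocytes added (0.3% parasitemia, 2.5% hematocrit), 72 h culture at 37 C under 5% CO2. Saponin/Triton lysis with SYBR Green I, overnight RT, then fluorescence read.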

3D7 = experiment: as above; conditions: P. falciparum in erythrocytes, SYBR Green DNA, 72 h; series mostly up to 28.7 µM
Procedure, shortened: as §1

AA1029 = experiment: as above; conditions: P. falciparum in erythrocytes, SYBR Green DNA, 72 h; series mostly up to 28.7 µM
Procedure, shortened: as §1

AS120 = experiment: as above; conditions: P. falciparum in erythrocytes, SYBR Green DNA, 72 h; series mostly up to 28.7 µM
Procedure, shortened: as §1

ATS189 = experiment: as above; conditions: P. falciparum in erythrocytes, SYBR Green DNA, 72 h; series mostly up to 28.7 µM
Procedure, shortened: as §1

CP185 = experiment: as above; conditions: P. falciparum in erythrocytes, SYBR Green DNA, 72 h; series mostly up to 28.7 µM
Procedure, shortened: as §1

CP191 = experiment: as above; conditions: P. falciparum in erythrocytes, SYBR Green DNA, 72 h; series mostly up to 28.7 µM
Procedure, shortened: as §1

CP211 = experiment: as above; conditions: P. falciparum in erythrocytes, SYBR Green DNA, 72 h; series mostly up to 28.7 µM
Procedure, shortened: as §1

CP217 = experiment: as above; conditions: P. falciparum in erythrocytes, SYBR Green DNA, 72 h; series mostly up to 28.7 µM
Procedure, shortened: as §1

CP238 = experiment: as above; conditions: P. falciparum in erythrocytes, SYBR Green DNA, 72 h; series mostly up to 28.7 µM
Procedure, shortened: as §1

CP252 = experiment: as above; conditions: P. falciparum in erythrocytes, SYBR Green DNA, 72 h; series mostly up to 28.7 µM
Procedure, shortened: as §1

CP262 = experiment: as above; conditions: P. falciparum in erythrocytes, SYBR Green DNA, 72 h; series mostly up to 28.7 µM
Procedure, shortened: as §1

CP265 = experiment: as above; conditions: P. falciparum in erythrocytes, SYBR Green DNA, 72 h; series mostly up to 28.7 µM
Procedure, shortened: as §1

CP286 = experiment: as above; conditions: P. falciparum in erythrocytes, SYBR Green DNA, 72 h; series mostly up to 28.7 µM
Procedure, shortened: as §1

Dd2 = experiment: as above; conditions: P. falciparum in erythrocytes, SYBR Green DNA, 72 h; series mostly up to 28.7 µM
Procedure, shortened: as §1

FAB9 = experiment: as above; conditions: P. falciparum in erythrocytes, SYBR Green DNA, 72 h; series mostly up to 28.7 µM
Procedure, shortened: as §1

N140 = experiment: as above; conditions: P. falciparum in erythrocytes, SYBR Green DNA, 72 h; series mostly up to 28.7 µM
Procedure, shortened: as §1

P94_40 = experiment: as above; conditions: P. falciparum in erythrocytes, SYBR Green DNA, 72 h; series mostly up to 28.7 µM
Procedure, shortened: as §1

TAB109 = experiment: as above; conditions: P. falciparum in erythrocytes, SYBR Green DNA, 72 h; series mostly up to 28.7 µM
Procedure, shortened: as §1

Chain of ATP-dependent 6-phosphofructokinase (Trypanosoma brucei brucei) (O15648 whole entry, looked up): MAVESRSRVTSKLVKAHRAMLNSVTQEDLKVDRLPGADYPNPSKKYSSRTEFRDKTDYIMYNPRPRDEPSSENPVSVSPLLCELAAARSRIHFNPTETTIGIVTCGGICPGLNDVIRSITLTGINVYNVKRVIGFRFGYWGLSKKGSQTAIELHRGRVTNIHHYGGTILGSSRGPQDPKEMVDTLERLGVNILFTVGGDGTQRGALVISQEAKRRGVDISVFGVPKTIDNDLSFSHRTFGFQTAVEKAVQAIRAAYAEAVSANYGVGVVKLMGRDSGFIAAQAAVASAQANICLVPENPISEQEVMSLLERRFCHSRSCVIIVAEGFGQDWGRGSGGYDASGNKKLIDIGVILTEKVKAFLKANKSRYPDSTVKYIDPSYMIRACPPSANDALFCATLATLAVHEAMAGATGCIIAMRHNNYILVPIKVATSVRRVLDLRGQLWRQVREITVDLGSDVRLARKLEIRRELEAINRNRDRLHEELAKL

O=C1[C@@H]2C[C@@H]3C[C@H]1C[C@@](O)(C3)C2
inactive: Potency [1] | activity, negative = inhibition ([2]; parasite line A) -0.632% | activity, negative = inhibition ([2]; parasite line B) 11.7% | Potency (3D7) | Potency (AA1029) | Potency (AS120) | Potency (ATS189) | Potency (CP185) | Potency (CP191) | Potency (CP211) | Potency (CP217) | Potency (CP238) | Potency (CP252) | Potency (CP262) | Potency (CP265) | Potency (CP286) | Potency (Dd2) | Potency (FAB9) | Potency (N140) | Potency (P94_40) | Potency (TAB109)

CC(=O)NC1[C@H](O)C[C@@](O)(C(=O)O)O[C@H]1[C@H](O)[C@H](O)CO (stereo not given in full)
inactive: Potency [1] | activity, negative = inhibition ([2]; parasite line A) 5.53% | activity, negative = inhibition ([2]; parasite line B) -8.73% | Potency (3D7) | Potency (AA1029) | Potency (AS120) | Potency (ATS189) | Potency (CP185) | Potency (CP191) | Potency (CP211) | Potency (CP217) | Potency (CP238) | Potency (CP252) | Potency (CP262) | Potency (CP265) | Potency (CP286) | Potency (Dd2) | Potency (FAB9) | Potency (N140) | Potency (P94_40) | Potency (TAB109)

C=NC(C(=O)NC1C(=O)N2C1SC(C)(C)C2C(=O)O)c1ccccc1 (stereo not given)
inactive: Potency [1] | activity, negative = inhibition ([2]; parasite line A) 7.65% | activity, negative = inhibition ([2]; parasite line B) -6.25% | Potency (3D7) | Potency (AA1029) | Potency (AS120) | Potency (ATS189) | Potency (CP185) | Potency (CP191) | Potency (CP211) | Potency (CP217) | Potency (CP238) | Potency (CP252) | Potency (CP262) | Potency (CP265) | Potency (CP286) | Potency (Dd2) | Potency (FAB9) | Potency (N140) | Potency (P94_40) | Potency (TAB109)

CO[C@H]1OC2O[C@@]3(C)CC[C@H]4[C@H](C)CC[C@@H]([C@H]1C)[C@@]24OO3 (stereo not given in full)
active: Potency ([2]; parasite line A) 25.1 nM | Potency ([2]; parasite line B) 15.8 nM | Potency (3D7) 14.1 nM | Potency (AA1029) 31.6 nM | Potency (AS120) 22.4 nM | Potency (ATS189) 14.1 nM | Potency (CP185) 31.6 nM | Potency (CP191) 11.2 nM | Potency (CP211) 75.7 nM | Potency (CP217) 31.6 nM | Potency (CP238) 22.4 nM | Potency (CP252) 31.6 nM | Potency (CP262) 33.8 nM | Potency (CP265) 3.2 nM | Potency (CP286) 17.8 nM | Potency (Dd2) 7.1 nM | Potency (FAB9) 22.4 nM | Potency (N140) 12.6 nM | Potency (P94_40) 11.2 nM | Potency (TAB109) 12.6 nM
inactive: Potency [1]

OC[C@@H]1O[C@](CO)(O[C@H]2O[C@H](CO)[C@@H](O)[C@H](O)[C@H]2O)[C@H](O)[C@H]1O
inactive: Potency [1] | activity, negative = inhibition ([2]; parasite line A) -1.62% | activity, negative = inhibition ([2]; parasite line B) 7.05% | Potency (3D7) | Potency (AA1029) | Potency (AS120) | Potency (ATS189) | Potency (CP185) | Potency (CP191) | Potency (CP211) | Potency (CP217) | Potency (CP238) | Potency (CP252) | Potency (CP262) | Potency (CP265) | Potency (CP286) | Potency (Dd2) | Potency (FAB9) | Potency (N140) | Potency (P94_40) | Potency (TAB109)

O=C1NC(=O)C2C3C=CC(C3)C12 (stereo not given)
inactive: Potency [1] | activity, negative = inhibition ([2]; parasite line A) 8.3% | activity, negative = inhibition ([2]; parasite line B) 20.1% | Potency (3D7) | Potency (AA1029) | Potency (AS120) | Potency (ATS189) | Potency (CP185) | Potency (CP191) | Potency (CP211) | Potency (CP217) | Potency (CP238) | Potency (CP252) | Potency (CP262) | Potency (CP265) | Potency (CP286) | Potency (Dd2) | Potency (FAB9) | Potency (N140) | Potency (P94_40) | Potency (TAB109)

CCCCCCCCCCCC(=O)OCC(O)C1OCC(O)C1O (stereo not given)
inactive: Potency [1] | activity, negative = inhibition ([2]; parasite line A) -2.73% | activity, negative = inhibition ([2]; parasite line B) 8.41% | Potency (3D7) | Potency (AA1029) | Potency (AS120) | Potency (ATS189) | Potency (CP185) | Potency (CP191) | Potency (CP211) | Potency (CP217) | Potency (CP238) | Potency (CP252) | Potency (CP262) | Potency (CP265) | Potency (CP286) | Potency (Dd2) | Potency (FAB9) | Potency (N140) | Potency (P94_40) | Potency (TAB109)

COc1cccc(OC)c1C(=O)NC1C(=O)N2C1SC(C)(C)C2C(=O)O (stereo not given)
inactive: Potency [1] | activity, negative = inhibition ([2]; parasite line A) 11.2% | activity, negative = inhibition ([2]; parasite line B) -9.69% | Potency (3D7) | Potency (AA1029) | Potency (AS120) | Potency (ATS189) | Potency (CP185) | Potency (CP191) | Potency (CP211) | Potency (CP217) | Potency (CP238) | Potency (CP252) | Potency (CP262) | Potency (CP265) | Potency (CP286) | Potency (Dd2) | Potency (FAB9) | Potency (N140) | Potency (P94_40) | Potency (TAB109)

C[C@]12CC[C@@H]3c4ccc(O)cc4CC[C@H]3[C@@H]1C[C@H](O)C2O (stereo not given in full)
inactive: Potency [1] | activity, negative = inhibition ([2]; parasite line A) 7.19% | activity, negative = inhibition ([2]; parasite line B) 12.7% | Potency (3D7) | Potency (AA1029) | Potency (AS120) | Potency (ATS189) | Potency (CP185) | Potency (CP191) | Potency (CP211) | Potency (CP217) | Potency (CP238) | Potency (CP252) | Potency (CP262) | Potency (CP265) | Potency (CP286) | Potency (Dd2) | Potency (FAB9) | Potency (N140) | Potency (P94_40) | Potency (TAB109)

CC[C@@]1(O)C[C@H](O[C@H]2C[C@@H](N(C)C)[C@@H](O[C@H]3C[C@@H](O)[C@@H](O[C@H]4CCC(=O)[C@@H](C)O4)[C@@H](C)O3)[C@@H](C)O2)c2c(cc3c(c2O)C(=O)c2c(O)cccc2C3=O)[C@H]1C(=O)OC
active: Potency ([2]; parasite line A) 141 nM | Potency ([2]; parasite line B) 199 nM | Potency (3D7) 126 nM | Potency (AA1029) 199 nM | Potency (AS120) 100 nM | Potency (ATS189) 355 nM | Potency (CP185) 251 nM | Potency (CP191) 199 nM | Potency (CP211) 849 nM | Potency (CP217) 251 nM | Potency (CP238) 178 nM | Potency (CP252) 224 nM | Potency (CP262) 757 nM | Potency (CP265) 224 nM | Potency (CP286) 39.8 nM | Potency (Dd2) 89.1 nM | Potency (FAB9) 891 nM | Potency (N140) 178 nM | Potency (P94_40) 158 nM | Potency (TAB109) 224 nM
inactive: Potency [1]
